Reference: PubChem BioAssay (NCI)
The panel holds about 83,000 compounds, 20% with a hit somewhere; the sample as a whole holds those more often.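 Single-concentration screen, 48 h exposure, 96-well plates. Endpoint: percent growth. Below 10 = active.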 Unmarked numbers belong to inactive results. The source made the active and inactive calls.

Key:
Assay in all cases: NCI-60 one-dose screen, 48 h (100 = growth as untreated, 0 = no growth, -100 = all killed)
Conditions in all cases: 10 µM
NCI-H226 lung = system: NCI-H226 lung
NCI-H322M lung = system: NCI-H322M lung
HOP-62 NSCLC = system: HOP-62 NSCLC
NCI-H460 lung = system: NCI-H460 lung
NCI-H522 lung = system: NCI-H522 lung
A549/ATCC NSCLC = system: A549/ATCC NSCLC
786-0 renal = system: 786-0 renal
COLO 205 colon = system: COLO 205 colon
DU-145 prostate = system: DU-145 prostate

Compound | growth (NCI-H226 lung) | growth (NCI-H322M lung) | growth (HOP-62 NSCLC) | growth (NCI-H460 lung) | growth (NCI-H522 lung) | growth (A549/ATCC NSCLC) | growth (786-0 renal) | growth (COLO 205 colon) | growth (DU-145 prostate)
O=C(Nc1nc(-c2ccccc2Cl)cs1)c1cc(-c2ccc(Cl)cc2)nc2ccc(Cl)cc12 | 72.7% | 90.8% | 28.5% | 96.3% | 57.8% | 92.7% | 23.5% | 94.3% | 32%
O=C(/C=C/c1cc2ccccc2[nH]c1=O)c1ccc2c(c1)OCO2 | 114% | 92% | 98% | 94.4% | 3.16% (active) | 93.4% | 102% | 95.7% | 102%
Cn1c([N+](=O)[O-])cnc1/C=C1\Oc2ccccc2C1=O | -7.33% (active) | 18.6% | -10.3% (active) | -39.5% (active) | -48.5% (active) | -31.4% (active) | -10.9% (active) | -64.6% (active) | -8.91% (active)
COc1ccc(-c2nn(-c3cccc(NC(=O)Nc4ccc(Cl)c(C(F)(F)F)c4)c3)cc2-c2ccncc2)cc1Cl | 22.4% | 19.1% | 25.2% | 1.08% (active) | -8.34% (active) | 8.45% (active) | 19% | -33.3% (active) | 22.7%
COC(=O)C(=C\c1ccc2c(c1)OCO2)/C(=C/c1ccc2c(c1)OCO2)C(=O)OC | 97.8% | 96.9% | 102% | 112% | 86% | 101% | 98.1% | 102% | 103%
COc1ccc2nc3ccccc3c(NCCNCC(C)O)c2c1 (configuration not stated) | -4.19% (active) | -3.32% (active) | -13.6% (active) | -10.8% (active) | -26.5% (active) | -36.4% (active) | 0.024% (active) | -27.5% (active) | 9.52% (active)
O=C1/C(=C\c2cn(C(=O)c3ccc(Cl)cc3)c3ccccc23)c2ccccc2N1C(=O)c1ccc(Cl)cc1 | 89.4% | 98.6% | 61.4% | 86% | 6.02% (active) | 63.3% | 93.7% | 105% | 85.1%
Cc1cc2c(C)c3cc(C)c(N)cc3nc2cc1N | 10.1% | -12.5% (active) | 3.24% (active) | -20.5% (active) | -49.4% (active) | 4.93% (active) | 28% | 1.41% (active) | 10.6%
COc1cc(Cl)cc(-c2nn(-c3cccc(NC(=O)Nc4cc(C(F)(F)F)cc(C(F)(F)F)c4)c3)cc2-c2ccncc2)c1 | -5.97% (active) | 11% | -41.1% (active) | 0.241% (active) | -15.6% (active) | 5.14% (active) | -26.9% (active) | -64% (active) | 13.1%
Cc1ccc(-c2n[nH]c(=O)c3noc(-c4ccc(C)cc4)c23)cc1 | 80.9% | 49.5% | 29.2% | 17.3% | 16.4% | 36.8% | 48.4% | -25.1% (active) | 25.2%
O=C(Nc1cccc(-n2cc(-c3ccncc3)c(-c3ccc(O)c(Cl)c3)n2)c1)c1ccc(N2CCOCC2)c(C(F)(F)F)c1 | 85.8% | 44.5% | 41.5% | 11.6% | 35.6% | 22.9% | 8.9% (active) | 51.2% | 62.7%
N#CCCN1C/C(=C/c2ccccc2)C(=O)/C(=C/c2ccccc2)C1 | 69.8% | 86% | 59.5% | 71% | -51.6% (active) | 76.6% | 34.1% | 59.4% | 35.2%
C#Cc1ccc(-n2c(/C=C/c3ccc(C(F)(F)F)cc3)nc3ncccc3c2=O)cc1 | -42.7% (active) | 33.7% | 37.6% | 72.1% | 4.27% (active) | 23.6% | 53% | 18.6% | 46.2%
OCC1OC(n2cnc3c(N/N=C\c4ccccn4)ncnc32)C(O)C1O (configuration not stated) | 11.3% | 7.28% (active) | 10% | 1.62% (active) | 38.7% | 24.6% | 16.2% | 22.7% | 17.7%
Cc1nc2ccccc2c(N)c1-c1cc(C)c2c(C)nc3ccccc3c2n1 | 98.8% | 10.7% | 58.4% | -75.8% (active) | 68.6% | -75.4% (active) | -89.2% (active) | -91% (active) | -82.4% (active)
CCOC1(OCC)OC(c2ccccc2)=C(C#N)C(/C=C\c2ccccc2)C1(OCC)OCC (configuration not stated) | 81.2% | 84.3% | 91.5% | 81.8% | 82.3% | 82.5% | 87.4% | 88.9% | 89.7%
CN(C)C(=S)N/N=C\C=N/NC(=S)N(C)C | 76.9% | 48.9% | 92.9% | 23.7% | 1.5% (active) | 40.1% | 85.3% | -1.67% (active) | 37.4%
COc1ccc(-c2nc(-c3nc4ccc(Cl)cc4[nH]3)c3ccccn23)cc1 | -45.7% (active) | 54.6% | -77.9% (active) | -24.1% (active) | -3.06% (active) | -37.4% (active) | -72.7% (active) | 76% | 25.6%
O=C(O)CCCCSc1ncnc2nc[nH]c12 | 98.6% | 90.2% | 96.7% | 109% | 84.1% | 101% | 97.2% | 103% | 101%
CC[C@H](C)C(=O)O[C@H]1CCC=C2C=C[C@H](C)C(CCC3C[C@@H](O)CC(=O)O3)[C@H]21 (some centres not stated) | 76.8% | 44.6% | 87% | 92.9% | 23% | 97.2% | 84.8% | 89% | 110%
O=S(=O)(Nc1ccccn1)c1ccc(N=Nc2ccc(O)c3ncccc23)cc1 | 21.3% | -11.8% (active) | 7.27% (active) | 5.48% (active) | -21.6% (active) | -6.8% (active) | 21.4% | 108% | 27.6%
Nc1c(C(=O)Nc2cccc3ccccc23)sc2nc3c(cc12)C(=O)CCC3 | 54.1% | 37.6% | 26.1% | 5.05% (active) | -8.85% (active) | 23.4% | 46.1% | -20.7% (active) | -9.63% (active)
CS(=O)(=O)Nc1cccc(-c2cc(-c3ccccc3Cl)c(C#N)c(N)n2)c1 | 53.4% | 51.8% | 45.8% | 5.56% (active) | -7.33% (active) | 29.4% | 46.7% | -0.179% (active) | 8.95% (active)
CCCCCCCNc1nc(C=O)ncc1-c1ccc(C(F)(F)F)cc1 | 98% | 84.4% | 101% | 103% | 80.1% | 96.4% | 97% | 95.8% | 106%
CSc1nc(=O)n(Cc2ccc(Cl)cc2)c(=O)[nH]1 | 108% | 127% | 92.1% | 108% | 90.7% | 99.1% | 101% | 104% | 104%
Cc1nc2oc3ccccc3c(=O)c2cc1C(=O)NCc1ccccc1 | 105% | 76.2% | 90.5% | 32.2% | 86.4% | 68.9% | 61.5% | 39.9% | 77%
Cc1ccc(NC(=O)NC2CCCCC2)cc1 | 95.5% | 92.2% | 96.1% | 102% | 82.8% | 91.5% | 98.6% | 105% | 114%
O=C(Cc1csc2nc(-c3ccc(Cl)cc3)cn12)N/N=C/c1ccccc1O | 56.2% | 51.4% | 40.3% | 18.5% | 49.2% | 36.9% | 32.9% | 16.5% | -8.65% (active)
